# Rows were chosen to be rich in hits. Some 8.7% of all compounds tested hit in one or more screens of this group.
# Sfp inh: inhibitors of Bacillus subtilis Sfp phosphopantetheinyl transferase; Biochemical Sfp PPTase activity, qHTS; 310,000 compounds, 3.5% hits; Potency, µM, inactives show largest response in the series, negative = inhibition, most hits filed as inhibitors; AID 1490; Q9F4F7;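 note: the enzyme is Sfp with the accession as filed and its product quenches rhodamine fluorescence; 0% = enzyme reaction without inhibitor and -100% = no enzyme wells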
#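 Fluorescence-quenching assay with 15 nM Sfp, 5 uM rhodamine-CoA and 12.5 uM BHQ-2-labelled ybbR peptide in pH 7.6 Hepes/MgCl2 buffer. Enzyme was pre-incubated with compound for 15 min at room temperature. Rate was taken from the 30-min fluorescence change (525/598 nm).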
# JMJD2A Tudor inh: inhibitors of human JMJD2A Tudor domain; Potency, µM (doses to about 114 µM), for the others: at the top dose activity change, negative = inhibition, usual class: inhibitors; 390,000 compounds, 4.4% hits; AlphaScreen JMJD2A-Tudor / H3K4me3 peptide binding; AID 504339; O75164; note: % is set by controls: 0 for no effect and ±100 for the full control effect; nearly all actives have a fitted effect of over 50% in size
# BAZ2B inh: BAZ2B (human) inhibition; Q9UIF8; AlphaScreen BAZ2B-H3K14Ac peptide displacement; Potency, µM (top dose mostly 114 µM), inactives show at the top dose activity change, negative = inhibition, hits mostly inhibitors; 360,000 compounds, 4.4% hits; AID 504333; note: % is set by controls: 0 for no effect and ±100 for the full control effect; nearly all actives have a fitted effect of over 60% in size
#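 AlphaScreen luminescence quantifies BAZ2B engagement of H3K14Ac peptide; the protein and biotinylated peptide are both at 50 nM final, buffer PBS pH 7.4 with 0.01% Tween-20, all steps at room temperature.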
# G9a inh: G9a (human) methyltransferase inhibition; AID 504332; 350,000 compounds, 8.8% hits; Potency, µM (highest dose often 102 µM), for inactives: top-dose activity, negative = inhibition, most hits filed as inhibitors; G9a H3K9 monomethylation, AlphaScreen, 2 h; note: % is set by controls: 0 for no effect and ±100 for the full control effect; nearly all actives have a fitted effect of over 75% in size
# Target sequence (Q96KQ7 913-1193 limits assumed): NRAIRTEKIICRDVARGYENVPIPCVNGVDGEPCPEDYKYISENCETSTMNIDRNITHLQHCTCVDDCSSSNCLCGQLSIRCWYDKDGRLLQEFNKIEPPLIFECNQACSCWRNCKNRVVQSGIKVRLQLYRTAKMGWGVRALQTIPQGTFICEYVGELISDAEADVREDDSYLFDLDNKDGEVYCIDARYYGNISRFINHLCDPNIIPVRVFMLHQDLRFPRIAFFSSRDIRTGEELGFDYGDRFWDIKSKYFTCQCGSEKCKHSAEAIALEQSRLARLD
#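 Readings reflect AlphaScreen signal from monomethyl-H3K9 antibody detection. HMT at 20 nM; substrate b-H3K9 500 nM; cofactor SAM 20 uM; 2 h RT reaction; compounds tested as titrations in qHTS with 15 min preincubation.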
# 12-LOX inh: ALOX12 (human) lipoxygenase inhibition; P18054; purified 12hLO, xylenol orange hydroperoxide absorbance; Potency, µM (doses to about 108 µM), inactives show at the highest dose activity change, negative = inhibition, hits mostly inhibitors; 580,000 compounds, 1.1% hits; AID 1671190; note: % is set by controls: 0 for no effect and ±100 for the full control effect
#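 Purified human 12hLO (150 nM final) in 25 mM Hepes, 0.01% Triton X-100, pH 7.0 was preincubated 15 min at room temperature with compound. Then 40 uM arachidonic acid was added, 30 min. Hydroperoxide was read by Fe-XO absorbance ratio 573/405 nm.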
# HP1b binding inh: blocks HP1-beta chromodomain binding to methylated histone tails. P83916. AlphaScreen HP1-beta / biotin-H3K9me3 peptide binding. Potency, µM (series often up to 114 µM), for inactives: at the top dose activity change, negative = inhibition, hits mostly inhibitors. 390,000 compounds, 0.56% hits; note: nearly all actives have a fitted effect of over 70% in size
# Target sequence (P83916 whole entry, looked up): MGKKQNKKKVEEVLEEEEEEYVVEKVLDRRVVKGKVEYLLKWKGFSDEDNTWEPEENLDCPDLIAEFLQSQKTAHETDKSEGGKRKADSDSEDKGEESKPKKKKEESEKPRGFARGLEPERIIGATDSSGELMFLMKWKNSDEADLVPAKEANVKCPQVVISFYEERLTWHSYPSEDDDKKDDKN
#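 Compound inhibition of the preformed complex between 50 nM HP1-beta and 50 nM biotinylated H3K9me3 peptide was read by AlphaScreen. Buffer was PBS pH 7.4 with 0.01% Tween-20. Incubations ran 30 min at room temperature, with 10 ug/mL donor/acceptor beads.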
# Numbers without * were called inactive; ? = inconclusive; · = not tested or not shown; ! = repeats disagree; [ ] = dose if it differs, or a comment. Calls come from the whole dose curve; as a rule, active = well fitted curve in the direction sought with a large enough effect; inconclusive = small, poorly fitted or top-dose-only effect, or another doubt; inactive = no such curve, though single readings can be large; an effect the other way counts as inactive or inconclusive. Potency is the fitted concentration of half-maximal effect.
SMILES,Sfp inh,JMJD2A Tudor inh,BAZ2B inh,G9a inh,12-LOX inh,HP1b binding inh
CN1CCc2c([nH]c3ccccc23)C12CCNCC2,·,·,·,·,-3.5%,·
O=c1c2ccccc2[nH]c(=S)n1-c1ccc2c(c1)OCO2,20.1%,-2.1%,-4.9%,19.9%[59 µM],-11.8%,44.4%
FC(F)(F)CN1C2CCC1CN(c1cncc(Cl)c1)C2,·,·,·,·,4.9%[6.33 µM],·
CCN(CC)c1ccccc1,·,6.2%,29.8%,0.2%[0.501 µM],-2.9%,62.6%
NS(=O)(=O)c1cc(C(=O)OCC(=O)Nc2ccc3[nH]c(=O)[nH]c3c2)ccc1Cl,·,-2.9%,-6.2%,1.41µM*,-28.4%,33.3%
Cn1nc(-c2ccccc2)cc1[C@H]1CN2CC[C@H]1C[C@@H]2CNS(=O)(=O)Cc1ccccc1,·,·,·,·,66.7%,·
O=C1NC(=O)N(c2ccc(F)cc2)C(=O)/C1=C/c1ccc(N2CCOCC2)cc1,39.8µM*,-1.9%,1.2%,39.8µM*,-18.4%,29.6%
CCOC(=O)CCCCCNC(=O)c1c(O)[nH]c(=O)[nH]c1=O,·,79.4µM*,·,·,-20.3%,4.4%
CN(C)c1ccc(NC(=O)CN2C(=O)CN=C(c3ccccc3)c3ccccc32)cc1,-1.3%,56.2µM*,39.8µM*,·,0.0%,?
CCCCn1c(O)c(C(C)=NCc2ccc3c(c2)OCO3)c(=O)[nH]c1=O,3.5%,89.1µM*,0.6%,·,?,-9.0%
Cc1cccc(NC(=O)CSc2ccc(-c3ccco3)nn2)c1,?,-10.4%,-24.7%,28.2µM*,-0.4%,22.6%
Brc1ccc2c(c1)C(OC1CN3CCC1CC3)c1ccccc1CS2 (stereo not given),-14.4%,-34.9%,-37.2%,15.8µM*,?,6.2%
Cn1c(O)c(C(=Nc2ccccc2)SCc2ccccc2Cl)c(=O)n(C)c1=O,39.8µM*,-21.9%,50.1µM*,·,?,19.8%
Cc1c(N=Cc2c(O)n(CCc3ccccc3)c(=O)[nH]c2=O)c(=O)n(-c2ccccc2)n1C,4.7%,-21.9%,6.0%,-18.2%[59 µM],-8.1%,13.3%
CNC(=O)Oc1ccc2ncccc2c1,2.5%,7.6%,-1.8%,44.7µM*,-6.6%,46.5%
CCCCn1c(C)c(C(=O)OCC)c2cc(O)ccc21,·,·,·,·,-1.4%,·
COc1ccc(NC(=O)CSc2nc(-c3ccco3)cc(C(F)(F)F)n2)cc1OC,·,-3.1%,-1.6%,-4.2%[59 µM],-14.3%,46.6%
Nc1c(C(=O)NCc2ccco2)c2nc3ccccc3nc2n1Cc1ccccc1,44.7µM*,24.1%,8.2%,?,?,76.5%
Cc1ccc(C(=O)Nc2cccc3cnccc23)cc1S(=O)(=O)N1CCCCC1,·,·,·,·,-56.5%,·
CN1C(=O)C(=Cc2ccc(N3CCCCCC3)cc2)C(=O)N(C)C1=O,?,-16.9%,-14.8%,·,?,18.8%
CCC[N+]12CCC(CC1)C(=C(c1ccccc1)c1ccccc1)C2,17.5%,-7.0%,-19.2%,-46.1%[59 µM],27.3%,32.0%
CCC(c1nnnn1-c1ccc(OC)cc1)N1CCC(n2c(=O)[nH]c3ccccc32)CC1 (stereo not given),·,·,·,·,-8.5%,·
COC(=O)c1ccc(N=C(c2ccccc2)c2c(O)n(C)c(=O)n(C)c2=O)cc1,?,-5.0%,-18.2%,?,0.0%,51.7%
O=[N+]([O-])c1cc(S(=O)(=O)c2ccc(O)c([N+](=O)[O-])c2)ccc1O,-1.8%,56.2µM*,50.1µM*,?,?,?
COc1ccccc1CNCc1cc(OC)c(OC)cc1OC,13.1%,2.51µM*,50.1µM*,3.16µM*,?,?
SMILES,Sfp inh,JMJD2A Tudor inh,BAZ2B inh,G9a inh,12-LOX inh,HP1b binding inh
CCOc1cccc(CNC2CN3CCC2CC3)c1 (stereo not given),-0.6%,-7.0%,1.0%,?,-1.4%,25.9%
Cc1cc(/C=C2/C(=O)NC(=O)N(c3ccc(Br)cc3)C2=O)c(C)n1C,6.0%,-12.3%,-8.4%,-4.3%,226.7%,8.8%
CN(C)CCN(C(=O)c1ccc(S(=O)(=O)N2CCc3ccccc32)cc1)c1nc2ccc(F)cc2s1,-1.4%,?,?,3.55µM*,?,5.0%
Cc1cccc(N=C2c3cc([N+](=O)[O-])ccc3-c3c2cc([N+](=O)[O-])cc3[N+](=O)[O-])c1,·,3.55µM*,·,·,-7.7%,2.82µM*
O=C1C=Cc2ccccc2C1=O,2.82µM*,·,39.8µM*,8.91µM*,·,·
CCN1C(=O)C(=C/C=C/c2ccco2)C(=O)N(CC)C1=S,39.8µM*,50.1µM*,44.7µM*,12.6µM*,?,?
Cc1cc(/C=C2\C(=O)NC(=O)N(c3cccc(F)c3)C2=O)c(C)n1-c1cc(C(=O)O)cc(C(=O)O)c1,-21.1%,79.4µM*,44.7µM*,·,?,-14.1%
O=C(CC(O)C(Cl)(Cl)Cl)c1ccccc1 (stereo not given),·,·,·,·,-19.4%,·
CCCCn1c(O)c(C=NCc2ccc3c(c2)OCO3)c(=O)[nH]c1=O,50.1µM*,-2.2%,-19.9%,-29.7%,74.8%,29.7%
Cc1ccc([C@H]2CN(C(=O)c3cc(C(C)C)on3)[C@@H]3C4CCN(CC4)[C@H]23)cc1,·,·,·,·,15.2%,·
CC(C)(C)c1ccc(-c2n[nH]c(=S)n2CCCN2CCOCC2)cc1,2.5%,10µM*,-32.7%,6.31µM*,?,4.0%
COCCNC(=O)[C@H]1CN2CC[C@H]1C[C@@H]2Cn1cc(CN(C)C)nn1,·,·,·,·,70.8%[176 µM],·
O=[N+]([O-])c1ccc(-c2ccc(C=Nc3cccc4ccccc34)o2)cc1,8.5%,15.8µM*,39.8µM*,6.31µM*,-6.9%,?
C#C[C@H]1CN2CC[C@H]1C[C@@H]2CNCc1ccc(C(F)(F)F)cc1,·,·,·,·,32.3%[176 µM],·
CCN(CC)C(=O)c1ccc(NC(=S)NCCOC)cc1,·,·,·,·,13.7%,·
COc1ccc(C=C2C(=O)N(C)C(=O)N(C)C2=O)cc1COc1ccc(NC(C)=O)cc1,39.8µM*,-17.1%,?,44.7µM*,0.0%,-2.8%
C=C1C(=O)O[C@@H]2C[C@@H](C)[C@@H]3C=CC(=O)[C@@]3(C)[C@@H](O)[C@H]12,79.4µM*,-13.7%,1.2%,11.2µM*!,-0.2%[176 µM],39.6%
C=C[C@H]1CN2CC[C@H]1C[C@@H]2CNC(=O)Nc1ccc(C(C)(C)C)cc1,·,·,·,·,35.6%[176 µM],·
COc1ccc(-n2c(O)c(/C(C)=N/Nc3ccccc3)c(=O)[nH]c2=O)cc1,0.0%,-15.1%,-5.9%,39.8µM*,?,41.9%
NCc1cn(C[C@H]2CC3CCN2C[C@@H]3C(=O)N2CCCC2)nn1 (stereo not given in full),·,·,·,·,46.7%[176 µM],·
CN(C)c1ccc(/C=C2\C(=O)NC(=O)N(CCc3ccc(F)cc3)C2=O)cc1,-18.4%,?,?,44.7µM*,15.8µM*,27.9%
O=C(/C=C/c1ccccc1)NC(NC(=S)Nc1cccc2cccnc12)C(Cl)(Cl)Cl (stereo not given),23.1%,·,·,14.1µM*,0.0%,·
CN1C(=O)C(=Cc2ccc(OCC(=O)Nc3ccccc3)cc2)C(=O)N(C)C1=O,50.1µM*,-8.3%,-6.8%,·,·,30.1%

# Screening results from PubChem BioAssay.
